From PubChem BioAssay (Tox21) come the findings set out here.

Experiment [1] can be described thus: qHTS assay to identify small molecule HDAC inhibitors (AID 1259364). Also: top concentration of the series differs between compounds; nearly all actives have a fitted effect of over 45% in size. The method in brief:
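Endogenous HDAC class I/II activity was measured in wild-type HCT-116 cells by HDAC-Glo luminescence after 2 h compound treatment.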
(In general: Quantitative high-throughput screening tests each substance at several concentrations.)

Experiment [2] can be described thus: qHTS assay to identify small molecule HDAC inhibitors - cell viability counter screen (AID 1259365). Also: series mostly up to about 92 µM; nearly all actives have a fitted effect of over 50% in size. The essentials:
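Luminescence from CellTiter-Glo, developed 30min at room temperature, reports viability of wild-type HCT-116 cells treated 2hr with compounds at 37 C and 5% CO2 after overnight plating.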

The nature of experiment [3]: qHTS assay to identify small molecule agonists of the sonic hedgehog signaling (Shh) pathway - cell viability counter screen (AID 1259366). Also: nearly all actives have a fitted effect of over 50% in size. Also: potency is read from the fitted curve at half-maximal effect. The method in brief:
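Cytotoxicity counter screen run in the same wells as the Shh reporter assay. NIH/3T3 cells carrying a Gli1 response element–driven luciferase were treated with DMSO-dissolved compounds for 24hr, and live-cell protease activity was measured with CellTiter-Fluor.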

Experiment [4] can be described thus: qHTS assay to identify small molecule antagonists of the sonic hedgehog signaling (Shh) pathway - cell viability counter screen (AID 1259367). Also: nearly all actives have a fitted effect of over 55% in size. The essentials: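 After a 4 hr settling period, 3T3 Gli1-Luc cells were treated with DMSO-dissolved chemicals and conditioned medium, kept 24 hr at 37C in 5% CO2, and assayed for viability by CellTiter-Fluor fluorescence following 1 hr reagent incubation.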

Experiment [5] is described as follows: qHTS assay to identify small molecule agonists of the sonic hedgehog signaling (Shh) pathway (AID 1259368; calls by dose curve;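 also: NIH/3T3-derived 3T3Gli1-Luc cells carrying a stable Gli1-driven firefly luciferase reporter; series mostly up to about 92 µM; nearly all actives have a fitted effect of over 15% in size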). The essentials:
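Luminescent signal was taken as a measure of Gli1-controlled luciferase expression in stably transfected NIH/3T3-derived cells that had been treated for 24 hr with compounds delivered in DMSO.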

Experiment [6] can be described thus: qHTS assay to identify small molecule antagonists of the sonic hedgehog signaling (Shh) pathway (AID 1259369; calls by dose curve; also: nearly all actives have a fitted effect of over 45% in size). The method in brief: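 Screening used 3T3Gli1-Luc cells at 2,000 per well, compounds delivered in DMSO, and conditioned medium as agonist stimulus; plates incubated 24hr at 37 C and 5% CO2 before a 30min luciferase step.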
Experiment [7] in a line: qHTS assay to identify small molecule agonists of the androgen receptor (AR) signaling pathway in the presence of an antagonist - cell viability counter screen (AID 1259379). Also: nearly all actives have a fitted effect of over 25% in size. Also: potency is read from the fitted curve at half-maximal effect. The essentials:
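In MDA-kb2 cells (human breast carcinoma, MMTV-luciferase), compounds at 15 concentrations plus 3.0uM nilutamide; 16 hr, 37C, 0% CO2; CellTiter-Fluor fluorescence read for viability.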

Experiment [8] in a line: qHTS assay to identify small molecule agonists of the estrogen receptor beta (ER-beta) signaling pathway - cell viability counter screen (AID 1259380). Also: nearly all actives have a fitted effect of over 30% in size. The essentials:
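Viability of ER-beta-UAS-bla HEK293T cells was determined by CellTiter-Glo luminescence following 16 hr treatment with test compounds at 37C.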

A short description of experiment [9]: qHTS assay to identify small molecule antagonists of the estrogen receptor beta (ER-beta) signaling pathway - cell viability counter screen (AID 1259382). Also: series mostly up to about 92 µM; nearly all actives have a fitted effect of over 55% in size. The method in brief: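 Tox21 10K library tested in qHTS format on ER-beta-bla HEK293T cells stimulated with 1nM E2; 16 hr treatment at 37C. Same-well CellTiter-Glo luminescence served as the cell viability measure.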

Experiment [10] addresses Estrogen receptor (Homo sapiens) (UniProt P03372). Briefly: qHTS assay to identify small molecule agonists of the estrogen receptor alpha (ER-alpha) signaling pathway in the presence of an antagonist (AID 1259383; calls by dose curve; also: top concentration of the series differs between compounds; nearly all actives have a fitted effect of over 15% in size). The method in brief: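 In VM7Luc4E2 cells, 4,000 per well, compounds at 15 concentrations were co-incubated 22hr at 37C with 10.0nM final ICI-182,780. Luminescence from the stably transfected 4×ERE-luciferase reporter was recorded 30min after ONE-Glo addition.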

Experiment [11] is described as follows: qHTS assay to identify small molecule agonists of the estrogen receptor alpha (ER-alpha) signaling pathway in the presence of an antagonist - cell viability counter screen (AID 1259386).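 Also: cells exposed to compounds for 22 h at 37 °C before the viability read; nearly all actives have a fitted effect of over 30% in size.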 Also: potency is read from the fitted curve at half-maximal effect. The method in brief:
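Fluorescent CellTiter-Fluor viability signal from VM7Luc4E2 cells, with the reagent added during the final hour of a 22hr compound exposure at 37C in the presence of 10.0nM ICI-182,780.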

The target in experiment [12] is Progesterone receptor (Homo sapiens) (UniProt P06401). The experiment can be described thus: qHTS assay to identify small molecule agonists of the progesterone receptor (PR) signaling pathway (AID 1346784; calls by dose curve; also: nearly all actives have a fitted effect of over 30% in size). The essentials: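 Beta-lactamase reporter read-out: after 16 hr compound treatment at 37C and a further 2 hr at room temperature with LiveBLAzer B/G FRET substrate, fluorescence was measured in PR-UAS-bla HEK 293T cells grown in 2% charcoal-stripped serum.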
Sequence of Progesterone receptor (Homo sapiens) (P06401 whole entry, looked up): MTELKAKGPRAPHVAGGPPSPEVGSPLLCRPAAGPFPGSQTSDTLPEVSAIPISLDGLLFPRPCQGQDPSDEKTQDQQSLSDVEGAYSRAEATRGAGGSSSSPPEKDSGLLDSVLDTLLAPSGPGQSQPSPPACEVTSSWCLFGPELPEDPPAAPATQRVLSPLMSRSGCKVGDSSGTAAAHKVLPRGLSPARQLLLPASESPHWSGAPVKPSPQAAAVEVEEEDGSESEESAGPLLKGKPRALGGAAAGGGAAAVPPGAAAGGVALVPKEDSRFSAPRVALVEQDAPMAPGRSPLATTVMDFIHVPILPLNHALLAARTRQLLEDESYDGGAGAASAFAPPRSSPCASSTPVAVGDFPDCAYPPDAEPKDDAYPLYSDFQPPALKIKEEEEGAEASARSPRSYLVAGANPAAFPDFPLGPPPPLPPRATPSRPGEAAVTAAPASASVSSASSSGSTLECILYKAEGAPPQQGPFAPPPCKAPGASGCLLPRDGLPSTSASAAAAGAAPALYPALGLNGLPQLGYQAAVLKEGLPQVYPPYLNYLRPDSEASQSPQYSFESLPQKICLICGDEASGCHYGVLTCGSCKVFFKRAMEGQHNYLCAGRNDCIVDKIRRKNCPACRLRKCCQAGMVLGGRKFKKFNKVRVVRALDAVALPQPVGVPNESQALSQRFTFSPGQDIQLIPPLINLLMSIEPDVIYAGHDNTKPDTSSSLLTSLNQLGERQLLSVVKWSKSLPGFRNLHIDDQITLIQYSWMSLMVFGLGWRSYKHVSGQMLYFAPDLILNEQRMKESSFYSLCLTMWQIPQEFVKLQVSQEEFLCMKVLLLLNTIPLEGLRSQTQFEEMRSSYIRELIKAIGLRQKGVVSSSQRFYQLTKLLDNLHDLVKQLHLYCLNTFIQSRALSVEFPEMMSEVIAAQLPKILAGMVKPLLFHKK

For experiment [13] the target is unchanged. The experiment can be described thus: qHTS assay to identify small molecule antagonists of the progesterone receptor (PR) signaling pathway (AID 1346795; active = well fitted inhibition curve with a large enough effect in the signal ratio in the repeat runs, not every such curve was filed as active; the % refers to the signal ratio; also: potency is read from the fitted curve at half-maximal effect). The method in brief: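 Read-out is fluorescence from the LiveBLAzer B/G FRET substrate, cleaved by a UAS-controlled beta-lactamase in PR-UAS-bla HEK293T cells after 16 hr exposure to compound plus 1 nM promegestone (final), followed by 2 hr at room temperature.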

A short description of experiment [14]: qHTS assay to identify small molecule antagonists of the progesterone receptor (PR) signaling pathway - cell viability counter screen (AID 1346798).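 Also: HEK293T PR-UAS-bla cells stimulated with the agonist R5020; series mostly up to about 92 µM; nearly all actives have a fitted effect of over 50% in size.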 The method in brief:
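HEK293T PR-UAS-bla, 2% charcoal-stripped FBS; 4 hr pre-plate; cpd + R5020, 16 h 37C; LiveBLAzer read first; then CellTiter-Glo 30 min RT, luminescence.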

Experiment [15] can be described thus: qHTS assay to identify small molecule agonists or antagonists of the thyroid stimulating hormone receptor (TSHR) signaling pathway - wild type cell line counter screen (AID 1259384; calls by dose curve). The essentials: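 Wild-type HEK293 cells were plated 18 h at 37 C/5% CO2, pin-dosed with compound plus Ro20-1724 medium, held 30 min at room temperature, then given cAMP-d2 and anti-cAMP-cryptate; fluorescence was read after 1 h. Fifteen concentrations, triplicate.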

The target of experiment [16] is Thyrotropin receptor (Homo sapiens) (UniProt P16473). The experiment can be described thus: qHTS assay to identify small molecule antagonists of the thyroid stimulating hormone receptor (TSHR) signaling pathway (AID 1259385; calls by dose curve; also: nearly all actives have a fitted effect of over 20% in size). The method in brief:
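TSHR-HEK293 cells were plated and held 18 h at 37C/5% CO2, then given compound plus Ro20-1724 and stimulated with TSH at 1.5 ng/mL final. After 30 min at room temperature, cAMP was detected with cAMP-d2/anti-cAMP-cryptate (1 h) by fluorescence.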

For experiment [17], the target named is Androgen receptor (Homo sapiens) (UniProt P10275). The experiment can be described thus: qHTS assay to identify small molecule agonists of the androgen receptor (AR) signaling pathway in the presence of an antagonist (AID 1259381; calls by dose curve; also: nearly all actives have a fitted effect of over 15% in size). The essentials:
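Here, 15-concentration compound series were pin-transferred onto MDA-kb2 MMTV-luciferase cells already dosed with nilutamide (3.0uM final). After 16hr at 37C, ONE-Glo was added and luminescence read 30min later at room temperature.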

Experiment [18] concerns the target Estrogen receptor beta (Homo sapiens) (UniProt Q92731). The experiment can be described thus: qHTS assay to identify small molecule agonists of the estrogen receptor beta (ER-beta) signaling pathway (AID 1259377; active = well fitted activation curve with a large enough effect in the signal ratio in the repeat runs, not every such curve was filed as active; the % refers to the signal ratio). The essentials:
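HEK293T ER-beta-UAS-bla; 2% charcoal-stripped FBS; cells pre-incubated 6 hr, compound 16 hr, 37C/5% CO2; LiveBLAzer B/G FRET substrate 2 h RT; fluorescence intensity read.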

Experiment [19] shares this target. Briefly: qHTS assay to identify small molecule antagonists of the estrogen receptor beta (ER-beta) signaling pathway (AID 1259378; active = well fitted inhibition curve with a large enough effect in the signal ratio in the repeat runs, not every such curve was filed as active; the % refers to the signal ratio). The essentials:
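ER-beta-UAS-bla HEK293T (GripTite) cells in 2% charcoal-stripped FBS medium were preincubated 6 hr at 37C, dosed with compound, then stimulated with 1 nM E2 (final) for 16 hr; beta-lactamase reporter read by B/G FRET fluorescence after 2 hr substrate loading.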

The structures appear in SMILES notation. “And” between values parts separate entries of the source, which are not always exact repeats. Equal values may be shown once. Inconclusive results are not listed. The source made the active and inactive calls. Unless noted, calls follow the shape of the dose curve; as a rule, active = well fitted curve in the direction sought with a large enough effect in the repeat runs; inconclusive = weak or mixed curves; inactive = no such curve, though single readings can be large; an effect the other way counts as inactive or inconclusive.

Sequence of Androgen receptor (Homo sapiens) (P10275 whole entry, looked up): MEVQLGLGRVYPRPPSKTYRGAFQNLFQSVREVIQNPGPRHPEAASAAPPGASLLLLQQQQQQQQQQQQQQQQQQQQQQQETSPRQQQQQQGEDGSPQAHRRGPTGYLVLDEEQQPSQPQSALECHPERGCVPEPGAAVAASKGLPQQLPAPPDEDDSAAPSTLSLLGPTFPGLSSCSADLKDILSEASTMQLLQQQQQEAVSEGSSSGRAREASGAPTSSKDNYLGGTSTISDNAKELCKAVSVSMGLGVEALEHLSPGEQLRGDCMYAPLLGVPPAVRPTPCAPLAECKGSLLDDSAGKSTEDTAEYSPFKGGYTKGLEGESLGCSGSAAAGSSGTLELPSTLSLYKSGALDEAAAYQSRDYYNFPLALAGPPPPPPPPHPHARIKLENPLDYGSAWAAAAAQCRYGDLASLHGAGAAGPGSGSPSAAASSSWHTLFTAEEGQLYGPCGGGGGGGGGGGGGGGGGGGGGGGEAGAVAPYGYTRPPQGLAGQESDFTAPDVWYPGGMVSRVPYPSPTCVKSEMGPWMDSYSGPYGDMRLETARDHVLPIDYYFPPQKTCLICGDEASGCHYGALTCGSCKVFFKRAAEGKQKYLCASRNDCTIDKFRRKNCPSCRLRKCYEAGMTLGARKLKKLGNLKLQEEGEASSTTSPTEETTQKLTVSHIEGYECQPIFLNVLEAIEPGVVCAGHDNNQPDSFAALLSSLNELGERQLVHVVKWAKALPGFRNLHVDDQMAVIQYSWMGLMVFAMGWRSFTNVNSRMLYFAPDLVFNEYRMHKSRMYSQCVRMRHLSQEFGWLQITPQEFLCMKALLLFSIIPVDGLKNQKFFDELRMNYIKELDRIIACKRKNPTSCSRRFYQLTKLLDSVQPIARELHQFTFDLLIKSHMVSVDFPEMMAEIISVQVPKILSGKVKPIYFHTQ
Sequence of Estrogen receptor beta (Homo sapiens) (Q92731 whole entry, looked up): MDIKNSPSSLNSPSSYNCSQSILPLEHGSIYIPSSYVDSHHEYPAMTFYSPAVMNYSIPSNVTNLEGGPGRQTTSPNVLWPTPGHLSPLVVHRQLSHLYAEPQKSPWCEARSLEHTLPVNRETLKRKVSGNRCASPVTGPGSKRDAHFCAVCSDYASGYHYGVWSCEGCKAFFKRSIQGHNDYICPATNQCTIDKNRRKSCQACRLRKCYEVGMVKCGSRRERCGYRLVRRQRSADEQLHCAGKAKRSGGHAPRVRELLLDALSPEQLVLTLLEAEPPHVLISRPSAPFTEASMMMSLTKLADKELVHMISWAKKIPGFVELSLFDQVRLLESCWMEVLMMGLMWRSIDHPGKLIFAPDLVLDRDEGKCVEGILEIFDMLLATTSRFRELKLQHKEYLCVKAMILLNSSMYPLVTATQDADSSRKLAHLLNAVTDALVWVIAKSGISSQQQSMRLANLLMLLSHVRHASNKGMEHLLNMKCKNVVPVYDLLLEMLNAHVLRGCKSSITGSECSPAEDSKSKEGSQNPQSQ
Sequence of Estrogen receptor (Homo sapiens) (P03372 whole entry, looked up): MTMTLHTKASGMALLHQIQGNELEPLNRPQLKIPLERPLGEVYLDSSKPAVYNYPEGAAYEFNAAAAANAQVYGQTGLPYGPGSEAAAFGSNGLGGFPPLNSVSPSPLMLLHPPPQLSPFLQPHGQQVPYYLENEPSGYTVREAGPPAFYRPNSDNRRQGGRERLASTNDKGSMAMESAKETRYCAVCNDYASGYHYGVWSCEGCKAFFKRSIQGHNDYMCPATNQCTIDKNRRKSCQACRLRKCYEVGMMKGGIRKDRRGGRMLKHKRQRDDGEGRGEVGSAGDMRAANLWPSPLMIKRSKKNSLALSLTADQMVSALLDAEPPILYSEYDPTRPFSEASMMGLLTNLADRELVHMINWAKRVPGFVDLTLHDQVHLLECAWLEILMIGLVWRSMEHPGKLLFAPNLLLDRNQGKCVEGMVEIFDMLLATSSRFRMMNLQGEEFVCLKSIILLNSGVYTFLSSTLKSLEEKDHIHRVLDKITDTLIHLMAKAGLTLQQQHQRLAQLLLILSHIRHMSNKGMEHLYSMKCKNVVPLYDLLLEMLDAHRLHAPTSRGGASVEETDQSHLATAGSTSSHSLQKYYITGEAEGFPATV
Sequence of Thyrotropin receptor (Homo sapiens) (P16473 whole entry, looked up): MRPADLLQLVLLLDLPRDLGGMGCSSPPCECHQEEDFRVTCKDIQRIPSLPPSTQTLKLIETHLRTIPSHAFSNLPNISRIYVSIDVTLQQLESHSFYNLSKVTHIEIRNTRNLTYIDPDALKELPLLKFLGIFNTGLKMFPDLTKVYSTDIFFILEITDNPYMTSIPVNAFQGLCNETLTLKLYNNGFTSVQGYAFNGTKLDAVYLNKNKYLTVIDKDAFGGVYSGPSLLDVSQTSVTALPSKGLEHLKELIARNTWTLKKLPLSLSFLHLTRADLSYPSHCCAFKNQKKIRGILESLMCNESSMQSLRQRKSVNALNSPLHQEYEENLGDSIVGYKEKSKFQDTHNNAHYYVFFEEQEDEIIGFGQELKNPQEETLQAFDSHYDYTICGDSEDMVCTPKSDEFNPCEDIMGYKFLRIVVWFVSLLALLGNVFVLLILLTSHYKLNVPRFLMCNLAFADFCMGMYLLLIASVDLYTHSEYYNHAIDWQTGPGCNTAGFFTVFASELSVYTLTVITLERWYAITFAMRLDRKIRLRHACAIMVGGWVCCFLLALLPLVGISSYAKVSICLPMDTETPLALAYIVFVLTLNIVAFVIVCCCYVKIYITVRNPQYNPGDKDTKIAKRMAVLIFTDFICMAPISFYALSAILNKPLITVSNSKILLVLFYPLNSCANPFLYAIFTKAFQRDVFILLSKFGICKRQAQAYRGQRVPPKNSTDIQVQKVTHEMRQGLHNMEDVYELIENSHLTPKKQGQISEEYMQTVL

On to `C/C=C1/CC2C=CC1C2` (configuration not stated), for which the Potency result in experiment [1], in [3], in experiment [4], in [6], in experiment [7] and in [8] was “inactive” each time. Further, the Potency entry in experiment [9], in [10], in experiment [11], in experiment [12], in [13] and in [14] was “inactive” throughout. Besides, the compound was called inactive in experiment [2] and in [5].

In the case of `O=C(OCCOCCOC(=O)c1ccccc1)c1ccccc1`, the Potency result in experiment [1], in [3], in experiment [4], in experiment [6], in experiment [7] and in experiment [8] was “inactive” throughout. Moreover, the Potency result in experiment [9], in experiment [16], in experiment [11], in [12], in experiment [13] and in [14] was “inactive” throughout. Further, the call in experiment [2], in experiment [5] and in [15] was inactive.

Regarding `Nc1cc([N+](=O)[O-])ccc1O`, the Potency entry in experiment [1], in experiment [4], in experiment [6], in experiment [8], in experiment [17] and in [9] was “inactive” throughout. In addition, the Potency result in experiment [12], in [13] and in experiment [14] was “inactive” in each case. The compound was classed as inactive in experiment [2], in [5] and in experiment [15]. Besides, the Potency is 48.6 µM (active) in [3]; 48.6 µM (active) and 54.2 µM (active) in [7]; 43.3 µM (active) and 27.2 µM (active) in [11].

Consider `CC(=O)CC(=O)Nc1ccccc1`, for which the Potency entry in [1], in experiment [3], in experiment [4], in experiment [18], in [19] and in experiment [7] was “inactive” throughout. The Potency result in [9], in experiment [16], in [11], in [12], in [13] and in experiment [14] was “inactive” in each case. Further, the call in experiment [2], in experiment [5] and in [15] was inactive.

For `CCCCOC(=O)COc1ccc(Cl)cc1Cl`, the Potency entry in [1], in experiment [3], in [4], in [6], in experiment [7] and in experiment [9] was “inactive” throughout. Moreover, the Potency result in [16], in experiment [11], in [12], in [13] and in [14] was “inactive” in each case. Also, the compound was classed as inactive in [2] and in [5].

Regarding `O=C(O)c1ccccc1C(c1ccc(O)cc1)c1ccc(O)cc1`, the Potency result in experiment [1], in experiment [3], in experiment [4], in experiment [6], in experiment [18] and in experiment [19] was “inactive” throughout. Besides, the Potency entry in experiment [7], in experiment [17], in [9], in [10], in experiment [16] and in experiment [11] was “inactive” in each case. In addition, the Potency result in experiment [12], in [13] and in [14] was “inactive” in each case. Also, the outcome in [2] and in experiment [5] was inactive.

With `CCCCCCCC(=O)OC`, the Potency result in [1], in [3], in [4], in [6], in [18] and in [19] was “inactive” each time. Also, the Potency result in [7], in [8], in experiment [9], in [10], in experiment [16] and in experiment [11] was “inactive” throughout. The Potency entry in experiment [12], in experiment [13] and in experiment [14] was “inactive” in each case. Further, the call in experiment [2], in [5] and in experiment [15] was inactive.

Regarding `CC(C)(C)[C@@H](O)[C@@H](Cc1ccc(Cl)cc1)n1cncn1`, the Potency result in [1], in [3], in experiment [4], in experiment [18], in [19] and in experiment [7] was “inactive” throughout. Besides, the Potency entry in experiment [8], in experiment [9], in [16], in [11], in experiment [12] and in [14] was “inactive” throughout. For the same compound, the outcome in [2] and in experiment [5] was inactive. Moreover, the Potency in experiment [13] is 48.2 µM (active).
